# Source: PubChem BioAssay AID624351 (Southern Research Specialized Biocontainment Screening …, 2012)
# Screen size: about 2,400 compounds; about 1,400 (58%) were called active.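 The calls were made as follows: active = inhibition of 30% or more at any tested dose; inconclusive = primary hits over the limit that were never retested; inactive = the rest.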 So high a share suggests a set chosen from earlier hits. This is one part of the list.
# Assay: coupled detection enzyme interference, dose response, artefact control for MgcRacGAP inhibitor project, biochemical, coupled enzyme counter-screen (AID 624351);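 also: signal is the ADP detection kit reading of free GDP without any GAP enzyme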
# Details: ADP Hunter coupled enzyme counter-screen, fluorescence, no MgcRacGAP; series mostly up to 80 µM
row,Compound,IC50
1,COc1cc(OC)c(OC)cc1/C=N/N(C)c1ccccc1,56.4 µM (active)
2,Cc1ccc(NC(=O)CN(C)C2CCCCC2)cc1Br,inactive
3,COc1ccc(C(=O)Nc2ccc(N3CCCCCC3)cc2)cc1S(=O)(=O)N1CCOCC1,inactive
4,CCOc1cc(/C=N\NC(=O)c2c(C)nc3ccccn23)ccc1O,83.5 µM (active)
5,Cc1ccn2c(NC3CCCC3)c(-c3ccncc3)nc2c1,49 µM (active)
6,COc1ccc(/C=N/Nc2nc(N3CCCC3)nc(N3CCCC3)n2)cc1O,71.1 µM (active)
7,C#CCOCCOCCOCCNc1nc(N2CCN(C(=O)C([C@@H](C)O)n3cc([C@@H](N)CCCCN)nn3)CC2)nc(N2CCN(C(=O)[C@H](CCCCN)n3cc(CN)nn3)CC2)n1 (some centres undefined),inactive
8,COc1cc(/C=N/NC(=O)c2cn(-c3cccc(C)n3)cn2)ccc1O,37.3 µM (active)
9,C=CCN=c1scc(C)n1/N=C/c1ccc(O)c(O)c1,15.4 µM (active)
10,COc1ccccc1/C=C(/C(=O)OCC(=O)Nc1ccc(N(C)C)cc1)c1ccccc1,66.3 µM (active)
11,CN1/C(=C\C=N\NC(=O)c2ccc(O)cc2)C(C)(C)c2ccccc21,74.4 µM (active)
12,CCc1ccccc1NC(=S)NCC1CCN(c2ccc(OC)cc2)C1 (centres undefined),65.3 µM (active)
13,COc1ccc(-c2ncc3ccccn23)cc1OC,inactive
14,CCOc1cc(/C=N/NC(=O)CN2CCCCC2)ccc1O,55.5 µM (active)
15,COc1ccc2c(c1)-c1nc(/N=C/c3c(O)ccc4ccccc34)sc1CC2,62.7 µM (active)
16,COc1cc(/C=C2/SC(=Nc3ccc(O)cc3)NC2=O)ccc1O,27.2 µM (active)
17,COc1ccc(S(=O)(=O)N2CCC(N3CCN(c4ccccc4OC)CC3)CC2)cc1,inactive
18,CCOC(=O)c1oc2cc(O)cc(C)c2c1C,54.1 µM (active)
19,Oc1ccc(-c2nccs2)cc1,31.4 µM (active)
20,CC(=O)C1=C(O)C(=O)N(c2ccc(O)cc2)C1c1ccccc1[N+](=O)[O-] (centres undefined),inactive
21,COc1ccc(NC2=NCCC2)cc1,inactive
22,C=CCSC1=N/C(=C\C=C\c2ccco2)C(=O)S1,inactive

row,Compound,IC50
1,COc1cccc(Nc2nc(-c3ccc(O)cc3)cs2)c1,63.7 µM (active)
2,COc1ccc2[nH]c3c(C)c4ccncc4c(C)c3c2c1,inactive
3,Cc1ccc(COC(=O)Cc2coc3cc(O)ccc23)cc1,28.9 µM (active)
4,O=C1C=CC(=Nc2ccc3c(c2)Cc2ccccc2-3)O1,inactive
5,O=[N+]([O-])c1ccc(N/N=C/c2ccc[nH]2)cc1,41.1 µM (active)
6,Nc1nc2cc(S(=O)(=O)NC3=NCCCCC3)ccc2s1,inactive
7,COC(=O)C1=C(C)N(CC2CCCO2)C(=O)/C1=C\c1ccc(O)cc1 (centres undefined),24.4 µM (active)
8,CCOc1ccc(NCc2cccn2-c2nnc(N3CCC(C(=O)NCCCN4CCCCC4)CC3)s2)cc1,68.9 µM (active)
9,NC(=NCCCCCCN=C(N)/N=C(\N)Nc1ccc(Cl)cc1)/N=C(\N)Nc1ccc(Cl)cc1,inactive
10,CN(C)c1ccc(N=C/C=C2\N(C)c3ccccc3C2(C)C)cc1,12.4 µM (active)
11,Cc1ccnc(Nc2nc(-c3ccc(O)c(O)c3)cs2)c1,61 µM (active)
12,COc1ccccc1C1Nc2cccc3cccc(c23)N1,51.6 µM (active)
13,COc1cc(NC(=O)COC(=O)/C=C/c2ccc(O)c(OC)c2)cc(OC)c1,36.1 µM (active)
14,Cc1nonc1C(=O)N/N=C/c1ccc(O)c(O)c1,17.7 µM (active)
15,CC(C)(C)c1cc(Cl)ccc1OCCOCCN1CCCC1,inactive
16,COc1ccc(CN(C)CCc2ccccn2)cc1OC,inactive
17,COc1cccc(CN2CCN(Cc3cccc(Oc4ccccc4)c3)CC2)c1OC,inactive
18,COc1ccc(CN2CCN(Cc3ccccc3F)CC2)c(OC)c1,inactive
19,O=C1/C(=C/c2ccccc2[N+](=O)[O-])COc2ccccc21,inactive
20,CCCCN(CCCC)CCNC(=O)CSCc1ccc(C)cc1,inactive
21,CN(C)c1ccc(/C=N/O)cc1,23.9 µM (active)
22,Cc1nc(N)sc1-c1ccccc1,80.8 µM (active)

row,Compound,IC50
1,COc1cc(/C=C2\SC(c3ccc(C)cc3)=NC2=O)cc(OC)c1O,inactive
2,CCC(=O)N1CCc2cc(S(=O)(=O)CCC(=O)NCc3ccc(C)cc3)ccc21,inactive
3,Oc1ccc(-c2csc(Nc3ccccn3)n2)cc1,79.7 µM (active)
4,c1ccc(CCNCCCOc2cccc3ccccc23)cc1,inactive
5,Cc1[nH]c2ccccc2c1-c1csc(NC(=O)CSCCO)n1,inactive
6,CCOc1cc(/C=N/NC(=O)c2c(-c3ccccc3)noc2C)ccc1O,60.4 µM (active)
7,Cc1cccc(C)c1OCCCCN1CCNCC1,inactive
8,CCN1CCN(C(C)C(=O)NC2CCCCC2)CC1 (centres undefined),inactive
9,Cc1cc(Cl)cc(C)c1OCCOCCNCc1ccccc1,inactive
10,N#CC1(Nc2ccc3c4c(cccc24)CC3)CCCCC1,24.3 µM (active)
11,N/C(=N\N=C\c1ccc(O)cc1)c1nonc1N,31.1 µM (active)
12,COc1cccc(/C=N/n2c(-c3n[nH]c4c3CCC4)n[nH]c2=S)c1O,54.6 µM (active)
13,O=C(CSc1cn[nH]n1)Nc1cccc(C(=O)O)c1,inactive
14,N#C/C(=C\c1cccnc1)C(=O)Nc1cccc2ccccc12,inactive
15,CCCCNc1cc(NC(C)=O)cc2cc(OC)c(OC)cc12,52.3 µM (active)
16,CC(=O)c1ccc(NC(=S)Nc2ccc3[nH]c(=O)[nH]c3c2)cc1,inactive
17,COc1ccc(CN2CCN(Cc3ccccc3F)CC2)cc1OC,inactive
18,COc1ccc(-n2c(=O)c3c4c(sc3n3c(=S)[nH]nc23)CCCC4)cc1,30.3 µM (active)
19,COc1cccc(OC)c1C(=O)N1CCN(Cc2cccnc2)CC1,inactive
20,COc1cc(/C=C(/NC(=O)c2ccccc2)C(=O)Nc2ccc(O)cc2)c([N+](=O)[O-])cc1OC,58 µM (active)
